Holding throughout (assay): PBM binding z-score (relative to random genomic background probes); higher = stronger binding; sequences stand for … in GC…GCGATTGACAGCGTAGAATGAAGG
The subject of assay [1] is FXR:RXRa (NR concentration 270 nM, RXRa partner concentration 90 nM). Summed up:
(§1)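 Binding buffer was PBS pH 7.4 with 2% milk, 0.02% Triton X-100, 1 mM DTT, 0.2 mg/mL BSA and 0.4 mg/ml salmon testes DNA. In it, ligand-free nuclear receptor dimers were incubated 1 h on custom Agilent 4×180K protein-binding microarrays carrying double-stranded probes. Antibodies against each partner (one per run) detected binding, and z-scores were calculated against random background probes after regression normalization of scanned fluorescence.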

For assay [2], the system named is LXRa:RXRa (NR concentration 270 nM, RXRa partner concentration 90 nM). Summed up:
as §1

Assay [3] relates to LXRa homodimer (NR concentration 270 nM). Summed up:
as §1

Assay [4] has as its system LXRb:RXRa (NR concentration 270 nM, RXRa partner concentration 90 nM). Summed up:
as §1

Assay [5] relates to LXRb homodimer (NR concentration 270 nM). In short, it runs like this:
as §1

The subject of assay [6] is PPARa:RXRa (NR concentration 270 nM, RXRa partner concentration 90 nM). In short, it runs like this:
as §1

For assay [7], the system named is PPARg:RXRa (NR concentration 180 nM, RXRa partner concentration 90 nM). Summed up:
as §1

In assay [8] the test system is PPARg:RXRa 270nM:90nM, anti-RXR (NR concentration 270 nM, RXRa partner concentration 90 nM). Summed up: as §1
Assay [9] deals with PPARg:RXRa 30nM:10nM, anti-RXR (NR concentration 30 nM, RXRa partner concentration 10 nM). In short, it runs like this:
as §1

For assay [10], the system named is PPARg:RXRa 90nM:30nM, anti-RXR (NR concentration 90 nM, RXRa partner concentration 30 nM). Summed up: as §1
Assay [11] deals with PPARg:RXRa DBDmut IVT, anti-RXR (DBD mutation: RXRa K156A/R161A, NR concentration 270 nM, RXRa partner concentration 90 nM). Summed up: as §1
The test system of assay [12] is PPARg:RXRa IVT, anti-PPARg (NR concentration 270 nM, RXRa partner concentration 90 nM). Summed up: as §1
The subject of assay [13] is PPARg DBDmut:RXRa IVT, anti-PPARg (DBD mutation: PPARg1 K132A/R137A, NR concentration 270 nM, RXRa partner concentration 90 nM). Summed up: as §1
The subject of assay [14] is PPARg DBDmut IVT, anti-PPARg (DBD mutation: PPARg1 K132A/R137A, NR concentration 270 nM). Summed up:
as §1

The test system of assay [15] is PPARg homodimer (NR concentration 180 nM). In short, it runs like this:
as §1

In assay [16] the test system is PXR:RXRa (NR concentration 270 nM, RXRa partner concentration 90 nM). In short, it runs like this:
as §1

For assay [17], the system named is PXR homodimer (NR concentration 270 nM). Summed up:
as §1

Assay [18] concerns RARa:RXR (NR concentration 270 nM, RXRa partner concentration 90 nM). Summed up:
as §1

Assay [19] concerns RARa homodimer (NR concentration 270 nM). In short, it runs like this: as §1
Assay [20] relates to RARb:RXRa (NR concentration 270 nM, RXRa partner concentration 90 nM). In short, it runs like this: as §1

As for CGAACTAGGTCATCCAGGACAGTGAATACATTGA, the PBM binding z-score in assay [1] came to 4.28; in [2] it was 2.79; in assay [3] it was 0.603; in assay [4], 2.04; in assay [5] it was 0.134; in [6], 4.91. Also, the PBM binding z-score was 7.69 in assay [7]; 6.5 in [8]; 4.15 in assay [9]; 6.05 in [10]; 8.1 in [11]; 8.47 in assay [12]. For the same sequence, the PBM binding z-score was 3.54 in assay [13]; 2.16 in [14]; 1.36 in assay [15]; 2.06 in assay [16]; 1.61 in assay [17]; 2.38 in assay [18]. The PBM binding z-score turned out to be 0.896 in assay [19] and 3.91 in assay [20].

Turning to CATACAGCGTCAGCTAGGCCAGAGTAGGGACGGC, the PBM binding z-score in assay [1] is -0.554; in [2] it was -0.839; in assay [3], -0.547; in [4] it was -1.42; in assay [5] it was -0.647; in assay [6] it was -1.05. In addition, the PBM binding z-score in assay [7] is 0.332; in assay [8], -0.936; in assay [9], -0.344; in assay [10] it was -0.884; in assay [11], -0.164; in assay [12] it was -0.272. Moreover, the PBM binding z-score was -0.28 in assay [13]; 0.0344 in assay [14]; -0.557 in [15]; -1.3 in assay [16]; -0.659 in assay [17]; -0.799 in assay [18]. Also, the PBM binding z-score in [19] was -0.655; in assay [20], -0.287.

In the case of AGAATGAGGTTAATAAGATCAGGGAATTGCGGTC, the PBM binding z-score worked out at 1.38 in assay [1]; 1.15 in assay [2]; 0.213 in assay [3]; 1.24 in assay [4]; 0.00596 in assay [5]; 2.74 in assay [6]. Also, the PBM binding z-score came to 1.75 in [7]; 2.22 in [8]; 0.516 in assay [9]; 1.58 in assay [10]; 3.37 in assay [11]; 2.89 in assay [12]. Besides, the PBM binding z-score in assay [13] turned out to be 0.759; in assay [14] it was 0.384; in assay [15], 1.23; in [16] it was 1.06; in [17] it was 0.151; in [18], 1.48. Besides, the results for the PBM binding z-score in [19] and in assay [20] were 0.329 and 1.58, respectively.

Consider GCGACTGGGGCATCAGCATGTTACCATAACTTAA, for which the PBM binding z-score was -0.56 in [1]; -0.551 in assay [2]; -0.462 in assay [3]; 0.363 in assay [4]; -0.493 in [5]; 0.258 in assay [6]. Further, the PBM binding z-score in assay [7] is 0.836; in assay [8], 0.643; in assay [9], -0.13; in assay [10] it was -0.0118; in assay [11], 3.55; in assay [12] it was 2.94. Further, the PBM binding z-score is -0.0811 in [13]; -0.739 in [14]; -0.0822 in assay [15]; -0.238 in [16]; -0.758 in assay [17]; -0.253 in assay [18]. Moreover, the PBM binding z-score was -0.423 in assay [19] and 0.376 in assay [20].

As for CATACAGGGTCAGCTAGGCTAGAGTAGGGACGGC, the PBM binding z-score in [1] was 4.44; in assay [2], 2.68; in assay [3] it was -0.0896; in assay [4], 2.06; in [5] it was -0.0361; in assay [6], 4.12. In addition, the PBM binding z-score in [7] was 3.06; in [8], 2.93; in assay [9] it was 0.539; in assay [10] it was 2.03; in assay [11] it was 1.19; in assay [12], 2.32. Further, the PBM binding z-score was 0.769 in assay [13]; 0.0787 in assay [14]; 1.21 in assay [15]; 1.85 in assay [16]; -0.333 in assay [17]; 2.72 in assay [18]. The PBM binding z-score turned out to be 0.409 in assay [19] and 3.96 in assay [20].

As to GCTTTCGGGTCAAAGGTTATAGCATGAATAGAAT, the PBM binding z-score in assay [1] was 7.21; in assay [2], 5.74; in assay [3], 0.496; in [4], 5.58; in assay [5] it was 0.746; in assay [6], 6.76. Further, the PBM binding z-score in assay [7] was determined as 11.3; in assay [8] it was 9.26; in [9], 8.67; in [10], 10; in assay [11], 3.82; in assay [12], 5.81. In addition, the PBM binding z-score in assay [13] worked out at 1.23; in assay [14], 1.1; in assay [15], 1.81; in assay [16], 5.89; in assay [17] it was 0.475; in [18], 8.07. Besides, the PBM binding z-score was determined as 1.08 in [19] and 4.59 in [20].

For TGTCAAAGTTCAAAGGTAACGTGAGTATCCACAC, the PBM binding z-score in assay [1] was 6.92; in assay [2], 6.79; in [3], 4.59; in assay [4], 4.91; in [5], 1.54; in [6], 5.99. The PBM binding z-score came to 8.97 in assay [7]; 7.93 in [8]; 6.04 in [9]; 7.73 in assay [10]; 0.486 in assay [11]; 4.72 in [12]. Also, the PBM binding z-score in assay [13] amounted to 1.71; in assay [14], 2.12; in [15] it was 3.33; in [16], 5.78; in assay [17], 3.67; in assay [18], 6.92. The PBM binding z-score in assay [19] stood at 0.948; in assay [20] it was 5.15.

Values taken from the supplement of paper PMC6555819.
